# CF NFkB inh: inhibitors of PAF-induced NF-kB signaling, primary screen, cell-based, GFP fluorescence, uHTS; KKLEB NF-kB-GFP reporter, GFP fluorescence overnight; actives 0.86% (n = 360,000); inhibition, % at 5 µM;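 active means at least 50% inhibition at 5 µM, scaled per plate between neutral and stimulator controls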;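 further: PAF is a Pseudomonas aeruginosa culture filtrate used as stimulus; plate controls were PAF-stimulated DMSO wells for no effect and unstimulated DMSO wells for full effect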
# HIF-2a inh: HIF-2a reporter inhibitors, primary screen, luminescence, 786-0 RCC cells; 786-0 RCC cells HIF-2a reporter, luciferase luminescence, overnight; inhibition, % at 18.8 µM; actives 0.72% (n = 360,000); AID 624352, 2012;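 active means inhibition of the luminescence signal of 40% or more relative to plate controls, in a single-dose primary screen at 18.75 µM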
# ABHD5-PLIN5 inh: ABHD5-PLIN5 interaction inhibitors, primary screen, cell lysate, split luciferase complementation, luminescence; Split G. princeps luciferase complementation, 4 h; inhibition, % at 4 µM; actives 0.78% (n = 360,000);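 active means inhibition above the mean inhibition across every tested compound plus 3 SD, cut at about 22% in these data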;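 further: 0% = DMSO only wells and the 100% control is not disclosed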
# Target sequence (Q00G26 whole entry, looked up): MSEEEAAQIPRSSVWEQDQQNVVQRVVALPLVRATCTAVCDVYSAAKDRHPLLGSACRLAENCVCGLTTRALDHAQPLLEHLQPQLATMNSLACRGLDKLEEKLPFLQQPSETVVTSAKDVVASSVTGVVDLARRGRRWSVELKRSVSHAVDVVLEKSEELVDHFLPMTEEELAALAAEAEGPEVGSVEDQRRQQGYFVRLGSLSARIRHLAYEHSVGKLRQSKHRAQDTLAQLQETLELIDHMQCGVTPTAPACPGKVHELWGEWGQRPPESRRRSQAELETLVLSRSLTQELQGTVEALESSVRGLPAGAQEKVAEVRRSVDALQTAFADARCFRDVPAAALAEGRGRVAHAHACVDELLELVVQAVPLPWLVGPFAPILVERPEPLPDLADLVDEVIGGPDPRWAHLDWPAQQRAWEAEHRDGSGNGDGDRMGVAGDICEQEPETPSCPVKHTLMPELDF
# Target sequence (Q8WTS1 whole entry, looked up): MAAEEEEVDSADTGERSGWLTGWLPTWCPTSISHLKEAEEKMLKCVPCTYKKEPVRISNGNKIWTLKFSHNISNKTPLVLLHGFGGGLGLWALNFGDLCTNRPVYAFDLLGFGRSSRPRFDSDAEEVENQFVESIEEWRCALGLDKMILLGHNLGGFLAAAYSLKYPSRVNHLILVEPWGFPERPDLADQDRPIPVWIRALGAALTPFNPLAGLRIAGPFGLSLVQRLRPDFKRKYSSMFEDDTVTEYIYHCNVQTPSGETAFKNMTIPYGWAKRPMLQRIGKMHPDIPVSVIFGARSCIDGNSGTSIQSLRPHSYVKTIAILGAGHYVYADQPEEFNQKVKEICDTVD
# KKLEB tox: cytotoxicity in KKLEB CF airway cells, primary screen, cytotoxicity control for CF NF-kB inhibitor project, cell-based, uHTS, fluorescence assay plates | activity change (cytotoxicity), % at 5 µM | actives 0.36% (n = 360,000) | KKLEB CF airway cells viability, ATPlite luminescence, overnight; hits give low values; cells stimulated with P. aeruginosa culture filtrate;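 active means corrected activity change at or below -50% at 5 µM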
# MITF TRPM1 inh: inhibitors of MITF-dependent TRPM1 promoter reporter, primary screen, cell-based, SK-MEL-5, single point, luciferase. SK-MEL-5 TRPM1 promoter luciferase, 24 h. inhibition, % at 12.5 µM. actives 0.83% (n = 330,000). AID 488899, 2010;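 active means mean inhibition across replicates of 60% or more, whatever share of single replicates reaches that level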
# Peg3 prom inh: Peg3 promoter-driven luciferase inhibitors, primary screen, cell-based, HeLa, luciferase luminescence; HeLa PEG-Prom luciferase reporter, overnight; inhibition, % at 20 µM; actives 1.7% (n = 360,000);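 active means inhibition of at least 50% at 20 µM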
# CF NFkB inh conf: inhibitors of PAF-induced NF-kB signaling, retest, confirmation, cell-based, GFP fluorescence, single concentration; shares compounds with CF NFkB inh; KKLEB CF airway cells, overnight; inhibition, % at 5 µM; actives 64% (n = 1,300); AID 602472, 2012; in the data active means inhibition above about 40%;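 further: stimulus PAF is a Pseudomonas aeruginosa filtrate and not platelet activating factor; plate controls were DMSO wells with stimulus for no effect and unstimulated DMSO wells for full effect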
# Starred values were filed as active, the others as inactive; nt = not tested or not shown; ! = repeats disagree. Shown are actives, neighbours in structure and some others; about 3.1% of the full set was active somewhere.
SMILES,CF NFkB inh,HIF-2a inh,ABHD5-PLIN5 inh,KKLEB tox,MITF TRPM1 inh,Peg3 prom inh,CF NFkB inh conf
CCOC(=O)N1CCN(S(=O)(=O)c2ccc(C(=O)NNc3nc4c(C)cccc4s3)cc2)CC1,-26.5,22.6,-4.2,11.1,19.9,50.0,nt
C[C@]12CCC(O)CC1CCC1C2CC[C@]2(C)C(c3cc(C(F)(F)F)n[nH]3)CCC12 (stereo not given in full),56.5*,35.8,4.5,-36.9,8.6,100.8*,71.4*
CCc1nc2ccc(C(=O)N3CCNC(=O)C3)cn2c1N(C)CCC(C)C,2.7,-4.1,5.7,18.9,nt,-2.1,nt
O=C(Cn1c(COc2ccccc2)nc2ccccc21)Nc1cc(Cl)cc(Cl)c1,10.5,18.7,3.4,-8.8,7.0,48.9,nt
CCN(CC)C(=O)CSc1n[nH]c(=O)n1CCc1ccccc1,5.1,13.2,-10.9,-2.0,2.1,15.3,nt
Cc1ccc(-c2onc3ccc(C(=O)/C=C/N(C)C)cc23)cc1,67.9*,-38.6,-2.8,-3.3,-10.3,-27.9,46.8*
CCC(=O)OC1(C(=O)CCl)[C@@H](C)C[C@H]2[C@@H]3CCC4=CC(=O)C=C[C@]4(C)[C@@]3(F)[C@@H](O)C[C@@]21C (stereo not given in full),75.5*,25.7,5.7,-7.1,-5.3,4.7,17.7
CSCCC(NC(=O)c1ccccc1C)C(=O)O (stereo not given),-4.0,8.9,-1.9,6.6,-8.0,3.0,nt
O=C(CSc1nnc2ccccn12)N1CCc2ccccc21,31.3,-214.3,-6.0,-13.0,-43.6,-224.0,nt
CCOC(=O)c1[nH]c(C)c(C(=O)N2CCc3ccccc32)c1C,53.5*,12.0,-2.5,-35.5,58.7,-34.8,56.8*
COc1ccc(CNc2oc(COc3ccc(Cl)cc3)nc2C#N)cc1,-7.3,2.8,-1.7,3.6,-2.1,26.1,nt
C#Cc1cccc(Nc2nc(NC(C)C)nc3ccsc23)c1,50.4*,22.2,1.3,-20.1,nt,38.6,36.2
Cc1cc(C)c(O)c(CN(C)Cc2cc(Cl)cc(Cl)c2O)c1,60.3*,15.9,5.1,-27.1,24.2,39.0,74.8*
C/C=C/c1ccc(OCCn2nnc3ccccc32)c(OC)c1,-22.5,-212.3,6.3,-5.2,-26.0,-208.0,nt
CC(NC(=O)c1ccc([N+](=O)[O-])o1)C1CC2CCC1C2 (stereo not given),61.5*,6.9,-12.4,-8.8,49.5,40.8,25.5
Clc1cccc(Nc2ncnc3ccc(Br)cc23)c1,69.3*,22.7,-0.6,-41.0,15.0,10.2,58.5*
Cc1ccc(S(=O)(=O)N2CC3(O)CN(C(=O)OC(C)C)N(C(=O)OC(C)C)CC3(OC(=O)NCC3CCCCC3)C2)cc1 (stereo not given),17.5,-7.5,-3.9,-11.7,nt,18.4,nt
COc1ccc(-c2nc(-c3ccccn3)ncc2S(C)(=O)=O)cc1,-3.1,6.5,-4.6,-0.8,-3.5,-0.3,nt
O=C(O)CCSc1nc2ccccc2n1-c1ccccc1,56.1*,26.9,-7.3,23.5,-1.7,19.0,19.4
CCCCCCCCCCCCCCCC(O)C(N)CO (stereo not given),61.0*,4.9,3.6,-0.4,10.1,-11.1,15.3
Cc1ccccc1C(=O)N1CCN(c2ccc(NC(=O)c3cccc(OC(C)C)c3)cc2)CC1,53.0*,18.5,9.1,-11.1,44.6,14.2,53.1*
CC(C)(C)/C(O)=C(/C#N)c1nc2ccccc2[nH]1,1.3,-6.4,-1.8,8.5,8.8,3.8,nt
COc1ccc(/C=N/NC(=O)CCSc2nc3ccccc3s2)cc1OC,14.5,-35.2,2.8,-5.6,-3.1,8.8,nt
COc1ccc(COc2ccc3c(C)cc(=O)oc3c2)cc1,16.0,-330.7,6.8,7.4,-68.4,-382.3,nt
COc1ccc(Cc2nnc(SCc3ccc([N+](=O)[O-])cc3)o2)cc1,65.4*,19.6,-1.5,0.2,-7.2,6.9,85.9*
SMILES,CF NFkB inh,HIF-2a inh,ABHD5-PLIN5 inh,KKLEB tox,MITF TRPM1 inh,Peg3 prom inh,CF NFkB inh conf
Cc1ccc(N(Cc2ccccc2)C(=O)c2ccc(Cl)c(S(=O)(=O)N3CCOCC3)c2)cc1,-7.0,-4.0,1.7,2.9,-18.6,6.4,nt
Cc1ccc(C(=O)Nc2cccc(C(F)(F)F)c2)cc1NC(=O)c1cnnc2ccccc12,53.1*,1.9,-2.8,-24.7,25.3,16.6,51.6*
CCN1CCN(Cc2ccc(NC(=O)c3ccc(C)c(NC(=O)c4csc(-c5ccncc5)n4)c3)cc2C(F)(F)F)CC1,70.8*,21.7,12.4,-8.5,49.1,-9.0,45.9*
CCNC(=O)COC(=O)c1cc(S(=O)(=O)N2CCCc3ccccc32)ccc1Cl,14.0,10.5,-0.5,-10.4,-4.0,-1.8,nt
O=C(NC1CCC(=O)N(CCOc2ccccc2)CC1)OCc1ccccc1 (stereo not given),3.0,14.6,-4.8,1.7,-0.3,5.6,nt
COc1ccc(C(=O)Nc2cccc(NC(=O)c3ccc(OC)c(OC)c3)n2)cc1OC,83.9*,-84.7,2.9,0.1,-20.7,13.6,62.1*
O=C1N(c2ccccc2C(F)(F)F)O[C@]1(c1ccccc1)C1CCCCC1,54.0*,22.1,4.9,6.2,7.9,65.4*,64.1*
O=c1oc2ccccc2c2c1nnn2CCO,-7.9,5.9,0.9,3.2,-4.2,-1.5,nt
CCOC(=O)Cn1nc(C)c(NC(=O)c2ccc(Br)o2)c1C,-3.6,8.1,-4.3,6.5,3.5,-3.2,nt
N#Cc1c(-c2ccc(Cl)cc2)n(O)c2ccccc12,52.4*,-91.6,-8.2,-34.4,2.6,-14.4,76.5*
COc1ccc(-c2cc(NC=O)c3ncc(-c4ccc(C(C)=O)cc4)n3c2)cc1OC,50.4*,21.2,2.0,-19.0,nt,68.3*,32.7
Cc1ccnc(NC(=O)Cc2ccc(-c3ccccc3)cc2)c1,61.9*,-431.0,1.0,-17.0,-46.0,97.8*,57.7*
COc1ccc(CNS(=O)(=O)c2cc(-c3cc(C)no3)ccc2C)cc1OC,-21.3,9.3,0.2,11.1,2.5,8.0,nt
CN(Cc1ccccc1)C(=O)[C@@H]1CCCN1C(=O)[C@@H]1CCCN1C(=O)c1cccc2ccccc12,nt,10.4,-0.8,nt,nt,nt,nt
Cc1ccc([C@@H]2CC=C(C(=O)O)[C@H](c3ccc(C(C)(C)C)cc3)N2S(=O)(=O)c2ccc(C)cc2)cc1,50.7*,3.5,-17.3,0.5,4.1,9.9,21.9
COc1cc(-c2cnc3c(NC=O)cc(-c4ccc(C)cc4)cn23)cc(OC)c1OC,50.9*,-34.4,9.8,-23.5,nt,-9.4,71.1*
O=C1C=C(OCCCl)CC(c2cccc(Cl)c2)O1 (stereo not given),nt,-12.2,2.8,nt,nt,nt,nt
CC1Cc2ccccc2N1c1ncnc2nc[nH]c12 (stereo not given),64.8*,-87.2,0.5,1.0,-9.9,-53.3,86.5*

# Screening results: PubChem, several laboratories
